Holding throughout (experiment): NCI-60 one-dose screen, 48 h (100 = growth as untreated, 0 = no growth, -100 = all killed)
For one assay, the system named is HT29 colon. Particulars: 10 µM unless noted.
A further assay deals with SNB-75 CNS. The following applies: 10 µM unless noted.
A further assay relates to SNB-19 CNS. The following applies: 10 µM unless noted.
The subject of another assay is U251 CNS. The following applies: 10 µM unless noted.
The subject of a further assay is PC-3 prostate. The following applies: 10 µM unless noted.
In another assay the test system is SK-MEL-5 melanoma. Particulars: 10 µM unless noted.
The test system of a further assay is UACC-62 melanoma. Particulars: 10 µM unless noted.
In another assay the test system is LOX IMVI melanoma. Particulars: 10 µM unless noted.
The test system of another assay is SK-MEL-28 melanoma. Particulars: 10 µM.
In the next assay the test system is SK-MEL-2 melanoma. Particulars: 10 µM unless noted.
Another assay relates to EKVX NSCLC. Particulars: 10 µM unless noted.
A further assay has as its system SN12C renal. Particulars: 10 µM unless noted.
Another assay concerns UO-31 renal. Particulars: 10 µM unless noted.
The test system of a further assay is TK-10 renal. The following applies: 10 µM unless noted.
In the next assay the test system is ACHN renal. The following applies: 10 µM unless noted.
Another assay has as its system CAKI-1 renal. The following applies: 10 µM unless noted.
A further assay relates to A498 renal. The following applies: 10 µM unless noted.
Another assay relates to CCRF-CEM leukemia. The following applies: 10 µM unless noted.
Another assay has as its system MOLT-4 leukemia. The following applies: 10 µM unless noted.
For the next assay, the system named is SR leukemia. Particulars: 10 µM unless noted.

About 83,000 compounds went through this panel and 20% of them were active in at least one assay; those are over-represented in the sample as a whole.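 Negative percent growth values reflect cell death: -40 means 40% of the cells present at the start died, and -100 means all died.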 Unmarked numbers belong to inactive results. Active and inactive are the calls of the source. How the source made its calls: active means growth percent below 10; inactive means the rest.

Turning to `Fc1ccc(Oc2ccc(Nc3ncnc4onc(-c5ccccc5)c34)cc2)cc1`, the growth was 109% in the assay with HT29 colon; 86.4% with SNB-75 CNS; 94% with SNB-19 CNS; 91.4% in the assay on U251 CNS; 101% in the assay with PC-3 prostate; 100% in the assay with SK-MEL-5 melanoma. The growth was 92.1% with UACC-62 melanoma; 95.8% with LOX IMVI melanoma; 110% in the assay on SK-MEL-28 melanoma; 112% with SK-MEL-2 melanoma; 98.9% in the assay with EKVX NSCLC; 84.1% with SN12C renal. Also, the growth was 52.3% with UO-31 renal; 102% in the assay with TK-10 renal; 99.8% with ACHN renal; 93.5% with CAKI-1 renal; 67% in the assay with A498 renal; 62.9% in the assay on CCRF-CEM leukemia. Moreover, the growth was 88.7% in the assay on MOLT-4 leukemia and 102% in the assay with SR leukemia.

On to `CS(=O)(=O)Nc1ccc(C(=O)NC(C(=O)NO)c2ccc(-c3cccc(F)c3)cc2)cc1` (stereo not given), for which the growth with HT29 colon is 53.2%; in the assay with SNB-75 CNS, 24.8%; with SNB-19 CNS it was 45.2%; with U251 CNS, 94.1%; with PC-3 prostate, 86.9%; with SK-MEL-5 melanoma, 48%. Also, the growth in the assay with UACC-62 melanoma was 79%; in the assay with LOX IMVI melanoma, 44.8%; in the assay on SK-MEL-28 melanoma, 91.8%; in the assay on SK-MEL-2 melanoma, 73.6%; in the assay with EKVX NSCLC, 97.4%; with SN12C renal, 75.3%. The growth was 19.3% with UO-31 renal; 30.3% in the assay with TK-10 renal; 58.7% with ACHN renal; 49.9% in the assay with CAKI-1 renal; 95.6% in the assay on A498 renal; 95.1% in the assay on CCRF-CEM leukemia. Further, the growth in the assay on MOLT-4 leukemia is 103%; in the assay with SR leukemia, 78.8%.

For `Nc1nc2c(ncn2[C@@H]2O[C@H](CS)[C@@H](O)[C@H]2O)c(=O)[nH]1`, the growth in the assay on HT29 colon is 99.9%; with SNB-75 CNS, 92.6%; in the assay with SNB-19 CNS, 95.3%; in the assay with U251 CNS it was 99.3%; with PC-3 prostate, 101%; in the assay with SK-MEL-5 melanoma, 97%. Further, the growth in the assay with UACC-62 melanoma was 93.6%; with LOX IMVI melanoma, 96.9%; in the assay on SK-MEL-28 melanoma, 98.6%; in the assay with SK-MEL-2 melanoma, 120%; in the assay on EKVX NSCLC, 95.8%; with SN12C renal, 97.2%. For the same compound, the growth is 93% in the assay with UO-31 renal; 96.3% in the assay with TK-10 renal; 99.8% with ACHN renal; 94.5% in the assay with CAKI-1 renal; 99.9% with A498 renal; 100% with CCRF-CEM leukemia. For the same compound, the growth with MOLT-4 leukemia is 99%; with SR leukemia, 101%.

For `CC1(O)COCCCCOc2c(CN)cccc2NC(=O)c2nc(cnc2N)-c2ccc(cc2)S(=O)(=O)C(C)(C)C1` (stereo not given), the growth is 1.64% (active) with HT29 colon; -60.3% (active) in the assay on SNB-75 CNS; -55.9% (active) in the assay on SNB-19 CNS; -74.9% (active) in the assay with U251 CNS; 14% in the assay on PC-3 prostate; -94.9% (active) in the assay with SK-MEL-5 melanoma. The growth with UACC-62 melanoma was -90.8% (active); in the assay on LOX IMVI melanoma, -86.3% (active); with SK-MEL-28 melanoma it was -87.8% (active); with SK-MEL-2 melanoma, -32.6% (active); in the assay on EKVX NSCLC, -58% (active); with SN12C renal, -81.1% (active). The growth with UO-31 renal was -97.5% (active); with TK-10 renal, -36.2% (active); in the assay with ACHN renal it was -99.2% (active); in the assay with CAKI-1 renal, 39.4%; with A498 renal it was -34.4% (active); with CCRF-CEM leukemia, 5.36% (active). Also, the figures for the growth in the assay on MOLT-4 leukemia and in the assay with SR leukemia were -15.6% (active) and 8.92% (active), respectively.

Turning to `Cc1cc2c(c(C)c1Cl)C(=O)/C(=C/c1cccc([N+](=O)[O-])c1)O2`, the growth was 95.4% in the assay with HT29 colon; 102% with SNB-75 CNS; 96.8% in the assay on SNB-19 CNS; 93% in the assay with U251 CNS; 100% with PC-3 prostate; 96.6% with SK-MEL-5 melanoma. The growth in the assay on UACC-62 melanoma was 82%; with LOX IMVI melanoma, 102%; with SK-MEL-28 melanoma it was 102%; with SK-MEL-2 melanoma, 97.7%; with EKVX NSCLC it was 98.3%; in the assay with SN12C renal it was 96.9%. Besides, the growth was 96.2% with UO-31 renal; 129% in the assay on TK-10 renal; 107% in the assay on ACHN renal; 91.6% with CAKI-1 renal; 95.6% with A498 renal; 102% with CCRF-CEM leukemia. Besides, the growth in the assay on MOLT-4 leukemia was 90.5%; in the assay with SR leukemia, 85.5%.

In the case of `COC(=O)C1(C)CCC[C@]2(C)[C@H]3C[C@H]4C(C(C)C)=C[C@]3(CC[C@@H]12)[C@H]1[C@@H]4[C@@H](OCC#CCN2CCOCC2)CC[C@@H]1OCC#CCN1CCOCC1` (stereo not given in full), the growth with HT29 colon was 77.6%; in the assay with SNB-75 CNS it was 93.1%; in the assay with SNB-19 CNS, 79%; with U251 CNS, 70.9%; in the assay with PC-3 prostate, 53.9%; in the assay on SK-MEL-5 melanoma it was 80.2%. For the same compound, the growth is 61% in the assay on UACC-62 melanoma; 89% in the assay on LOX IMVI melanoma; 90.5% with SK-MEL-28 melanoma; 89.3% in the assay on SK-MEL-2 melanoma; 67.2% in the assay on EKVX NSCLC; 81.1% in the assay with SN12C renal. In addition, the growth is 72.9% in the assay on UO-31 renal; 98% in the assay on TK-10 renal; 92.3% with ACHN renal; 80% in the assay with CAKI-1 renal; 101% in the assay with A498 renal; 72% with CCRF-CEM leukemia. The growth in the assay on MOLT-4 leukemia is 70%; in the assay on SR leukemia it was 88.3%.

Consider `O=C(NCc1ccco1)C1CN(c2ccc(Cl)cc2)N(c2ccc(Cl)cc2)C1=O` (stereo not given), for which the growth with HT29 colon is 16.4%; in the assay on SNB-75 CNS, 16.8%; in the assay with SNB-19 CNS, 54.4%; in the assay on U251 CNS it was 33.9%; with PC-3 prostate, 27%; with SK-MEL-5 melanoma it was 41.8%. Besides, the growth is 24.4% in the assay with UACC-62 melanoma; 45.9% in the assay on LOX IMVI melanoma; 66.2% with SK-MEL-28 melanoma; 49.2% in the assay on SK-MEL-2 melanoma; 65.5% in the assay on EKVX NSCLC; 62.9% in the assay with SN12C renal. Moreover, the growth was 42.7% in the assay on UO-31 renal; 84.2% in the assay on TK-10 renal; 63.5% in the assay on ACHN renal; 41.1% in the assay with CAKI-1 renal; 38.2% in the assay with A498 renal; 32.3% in the assay with CCRF-CEM leukemia. Also, the figures for the growth with MOLT-4 leukemia and in the assay on SR leukemia were 28.3% and 36.7%, respectively.

These data come from PubChem BioAssay (NCI).
